Results filed as inconclusive are left out. Calls of active or inactive are those of the source. Calls come from the whole dose curve; as a rule, active = well fitted curve in the direction sought with a large enough effect; inconclusive = small, poorly fitted or top-dose-only effect, or another doubt; inactive = no such curve, though single readings can be large; an effect the other way counts as inactive or inconclusive.
What was measured:
NIH3T3 = experiment: Cytotoxic Profiling of Annotated Libraries Using Quantitative High-Throughput Screening (AID 1296008); details: Five cell lines viability, CellTiter-Glo ATP luminescence, 48-72 h; max response: stronger effect = lower value; note: potency is the fitted concentration of half-maximal effect; nearly all actives have a fitted effect of over 60% in size
How it was run: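 Compounds were pin-transferred onto cells and incubated 48 or 72 hr at 37 degree Celsius, 95% humidity. CellTiter-Glo was added, plates sat 10 min at room temperature, then ATP-coupled luminescence was imaged as the viability read-out.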

MKL-2 = experiment: qHTS assay to identify novel small-molecules to repurpose for Merkel cell carcinoma treatment (AID 1296009); details: MCC and control cell lines, CellTiter-Glo viability, 72 h; series mostly up to 46 µM; note: nearly all actives have a fitted effect of over 60% in size; note: potency is the fitted concentration of half-maximal effect
How it was run: (§1)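 qHTS format: cells treated with library compounds in DMSO across 8 (NPC) or 11 (MIPE) concentrations. Readout after 72 hr at 37 degree celsius was CellTiter-Glo luminescence.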

MCC-13 = experiment: as above; details: MCC and control cell lines, CellTiter-Glo viability, 72 h; series mostly up to 46 µM
How it was run: as §1

UISO = experiment: as above; details: MCC and control cell lines, CellTiter-Glo viability, 72 h; series mostly up to 46 µM
How it was run: as §1

C33A = experiment: Primary qHTS to identify gynecologic anti-cancer compounds using libraries of approved drugs and bioactive compounds (AID 1345084); details: Gynecologic cancer cell panel viability, ATPlite luminescence, 48 h; series mostly up to 57.5 µM; note: nearly all actives have a fitted effect of over 55% in size
How it was run: (§2)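 ATP-based viability (ATPlite), 1,000 cells/well, 16 h pre-incubation, 48 h compound at 37 C, 5% CO2, 15 min RT before read.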

CAOV3 = experiment: as above; details: Gynecologic cancer cell panel viability, ATPlite luminescence, 48 h; series mostly up to 57.5 µM
How it was run: as §2

CASKI = experiment: as above; details: Gynecologic cancer cell panel viability, ATPlite luminescence, 48 h; series mostly up to 57.5 µM
How it was run: as §2

Es-2 = experiment: as above; details: Gynecologic cancer cell panel viability, ATPlite luminescence, 48 h; series mostly up to 57.5 µM
How it was run: as §2

HeLa = experiment: as above; details: Gynecologic cancer cell panel viability, ATPlite luminescence, 48 h; series mostly up to 57.5 µM
How it was run: as §2

Hek293T = experiment: as above; details: Gynecologic cancer cell panel viability, ATPlite luminescence, 48 h, control line for the selectivity index; series mostly up to 57.5 µM
How it was run: as §2

JEG-3 = experiment: as above; details: Gynecologic cancer cell panel viability, ATPlite luminescence, 48 h; series mostly up to 57.5 µM
How it was run: as §2

OV90 = experiment: as above; details: Gynecologic cancer cell panel viability, ATPlite luminescence, 48 h; series mostly up to 57.5 µM
How it was run: as §2

PA-1 = experiment: as above; details: Gynecologic cancer cell panel viability, ATPlite luminescence, 48 h; series mostly up to 57.5 µM
How it was run: as §2

MCC-26 = experiment: qHTS assay to identify novel small-molecules to repurpose for Merkel cell carcinoma treatment (AID 1296009); details: MCC and control cell lines, CellTiter-Glo viability, 72 h; series mostly up to 46 µM; note: nearly all actives have a fitted effect of over 60% in size; note: potency is the fitted concentration of half-maximal effect
How it was run: as §1

WaGa = experiment: as above; details: MCC and control cell lines, CellTiter-Glo viability, 72 h; series mostly up to 46 µM
How it was run: as §1

HACAT = experiment: as above; details: MCC and control cell lines, CellTiter-Glo viability, 72 h; at 44.8 µM (top of the series) unless noted
How it was run: as §1

MKL-1 = experiment: as above; details: MCC and control cell lines, CellTiter-Glo viability, 72 h; series mostly up to 46 µM
How it was run: as §1

Measured: Potency

CCc1cc(-c2n[nH]c(C)c2-c2ccc3c(c2)OCCO3)c(O)cc1O
active: NIH3T3 8.33 µM
inactive: MKL-2

Cc1ccc2c(c1)C(=O)[C@]1(O)CCN(c3ccccc3)C1=N2
inactive: MCC-13 | MKL-2 | UISO | C33A | CAOV3 | CASKI | Es-2 | HeLa | Hek293T | JEG-3 | OV90 | PA-1

Cc1csc(-c2nnc(Nc3ccc(Oc4ncccc4-c4ccnc(N)n4)cc3)c3ccccc23)c1
inactive: MCC-26 | UISO | C33A | CASKI | HeLa | Hek293T | JEG-3 | OV90 | PA-1
active: WaGa 0.0118 µM

O=C(Nc1ccc(OC(F)(F)F)cc1)c1sccc1NCc1ccnc2ccccc12
inactive: HACAT | MCC-13 | MCC-26 | C33A | CASKI | Es-2 | HeLa | Hek293T | JEG-3

Clc1ccc(COC(Cn2ccnc2)c2ccc(Cl)cc2Cl)c(Cl)c1 (stereo not given)
inactive: MCC-13 | MCC-26 | MKL-1 | MKL-2

CC1(C)C(N(O)C(=O)Nc2ccc(Cl)cc2)N(c2ccc(Cl)cc2)C(=O)N1CC(=O)NN=CC=Cc1ccc([N+](=O)[O-])o1 (stereo not given)
inactive: MCC-13 | MCC-26 | UISO
active: MKL-2 23.5 µM

COc1cc2nccc(Oc3ccc(NC(=O)Nc4ccc(F)cc4F)c(F)c3)c2cc1OC
inactive: MCC-13 | MCC-26 | MKL-2 | UISO | WaGa

CN1CCc2c(n(Cc3ccc(C(=O)NO)cc3)c3ccccc23)C1
inactive: MCC-13 | MCC-26 | UISO | C33A | CAOV3 | CASKI | Hek293T | JEG-3 | OV90
active: MKL-2 14.8 µM | WaGa 18.7 µM

Nc1ccn([C@@H]2O[C@H](CO)[C@@H](O)[C@H]2O)c(=O)n1
inactive: MKL-2
active: NIH3T3 0.526 µM | MKL-1 9.35 µM | WaGa 0.132 µM

CC(C)C[C@@H](C(=O)N[C@H](C(=O)OC1CCCC1)c1ccccc1)[C@H](O)C(=O)NO
active: MKL-2 23.5 µM | WaGa 7.43 µM
inactive: MCC-13 | MCC-26 | MKL-1

C=CC(=O)Nc1cccc(Sc2nc(Nc3ccc(N4CCN(C)CC4)cc3)ncc2Cl)c1
inactive: Es-2 | JEG-3 | OV90

CCC(=C(c1ccc(O)cc1)c1ccc(OCCNC)cc1)c1ccccc1
inactive: MCC-13 | MCC-26 | MKL-1 | MKL-2 | UISO | WaGa

COc1c(C)cnc(Cn2cnc3c(Cl)nc(N)nc32)c1C
active: NIH3T3 0.526 µM | UISO 0.743 µM | WaGa 0.209 µM
inactive: MKL-2

O=C(O)Cc1cccc(OCCCN(Cc2cccc(C(F)(F)F)c2Cl)CC(c2ccccc2)c2ccccc2)c1
inactive: MKL-1 | MKL-2 | WaGa
active: MCC-26 26.4 µM

CCCCC(F)(F)[C@@]1(O)CC[C@H]2[C@H](CC(=O)[C@@H]2CCCCCCC(=O)O)O1
inactive: C33A | CAOV3 | CASKI | Es-2 | HeLa | Hek293T | JEG-3 | OV90 | PA-1

C[C@@H]1C[C@H]2[C@@H]3CCC4=CC(=O)C=C[C@]4(C)[C@@]3(F)[C@@H](O)C[C@]2(C)[C@@]1(O)C(=O)CO
inactive: C33A | CASKI | Es-2 | HeLa | Hek293T | JEG-3 | OV90 | PA-1

Reference: PubChem BioAssay (NCATS)
